According to PubChem BioAssay AID1159580 (chemical genetic matrix, 2015):
Out of some 5,500 compounds screened, about 2,000 (36%) were called active. About 18% were inconclusive and are not listed. No stated cut-off is given here; in the data, active means normalized growth mostly below about 0.91 (no sharp cut-off); inconclusive means no clear call, values can overlap the other calls; inactive means mostly above about 0.92. This is one part of the list.

Assay: chemical genetic growth profiling, strain panel (AID 1159580);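 further: tested at 20 µM; growth read once vehicle control cultures reached saturation at 30 °C; 1 = growth at the plate median or of vehicle wells; lower values mean less growth of the strain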
Conditions: S. cerevisiae deletion strains, growth OD
[1] = locus YAL040C, strain CLN3, active compounds read low
[2] = locus YCL061C, strain MRC1 (second series), active compounds read low
[3] = locus YDR363W, strain ESC2, active compounds read low
[4] = locus YER002W, strain NOP16, active compounds read low
[5] = locus YGR078C, strain PAC10, active compounds read low
[6] = locus YGR229C, strain SMI1, active compounds read low
[7] = locus YNL175C, strain NOP13, active compounds read low
[8] = locus YNL197C, strain WHI3, active compounds read low
[9] = locus YNL224C, strain SQS1, active compounds read low
[10] = locus YNL322C, strain KRE1, active compounds read low
[11] = locus YOR083W, strain WHI5 (second series), active compounds read low
[12] = locus YDR150W, strain NUM1, active compounds read low
[13] = locus YJR075W, strain HOC1, active compounds read low
[14] = locus YMR263W, strain SAP30, active compounds read low
[15] = locus YMR307W, strain GAS1, active compounds read low
[16] = locus YPL241C, strain CIN2, active compounds read low
[17] = locus YHR030C, strain SLT2, active compounds read low

Measured: normalized growth

CC(/C=C/c1cccc(Oc2ccc(F)cc2)c1)N(O)C(N)=O (stereo unspecified)
inactive: [1] 0.991 | [2] 0.994 | [3] 0.987 | [4] 1.01 | [5] 1.01 | [6] 1 | [7] 1 | [8] 0.971 | [9] 0.984 | [10] 1.01 | [11] 0.966

N=C1Sc2ccccc2C2=NCCCN12
active: [15] 0.872
inactive: [1] 1.02 | [2] 1.01 | [12] 1.04 | [3] 1.01 | [4] 1.04 | [5] 1.02 | [13] 0.945 | [14] 1.01 | [7] 1.04 | [8] 1.02 | [9] 1.02 | [10] 1.01 | [11] 0.988 | [16] 1.02

OCCOCCN1CCN(C2=Nc3ccccc3Sc3ccccc32)CC1
inactive: locus YAL021C, strain ccr4, active compounds read low 1.01 | locus YAL026C, strain drs2, active compounds read low 1 | locus YAL030W, strain snc1, active compounds read low 0.992 | locus YBL061C, strain skt5, active compounds read low 1.02 | locus YBR009C, strain hhf1, active compounds read low 1.02 | locus YBR023C, strain chs3, active compounds read low 1.01 | locus YBR171W, strain sec66, active compounds read low 1 | locus YBR231C, strain swc5, active compounds read low 1.01 | locus YBR279W, strain paf1, active compounds read low 1.01 | locus YCL011C, strain gbp2, active compounds read low 0.993 | locus YCL016C, strain dcc1, active compounds read low 0.997 | locus YCL069W, strain vba3, active compounds read low 1.01 | locus YCR088W, strain abp1, active compounds read low 1 | locus YDL005C, strain med2, active compounds read low 1 | locus YDL040C, strain nat1, active compounds read low 1 | locus YDR001C, strain nth1, active compounds read low 1.01 | locus YDR069C, strain doa4, active compounds read low 0.998 | locus YDR137W, strain rgp1, active compounds read low 1 | locus YDR159W, strain sac3, active compounds read low 1 | locus YDR195W, strain ref2 0.977 | locus YDR297W, strain sur2, active compounds read low 0.993 | locus YDR334W, strain swr1, active compounds read low 1.01 | locus YDR335W, strain msn5, active compounds read low 1.01 | locus YDR392W, strain spt3, active compounds read low 1.02 | locus YEL003W, strain gim4, active compounds read low 1 | locus YEL037C, strain rad23, active compounds read low 1.01 | locus YEL061C, strain CIN8 (second series), active compounds read low 1 | locus YER015W, strain faa2, active compounds read low 1.01 | locus YER016W, strain bim1, active compounds read low 1.01 | locus YER111C, strain swi4, active compounds read low 1.01 | locus YER155C, strain BEM2 (second series), active compounds read low 0.993 | locus YFR010W, strain ubp6, active compounds read low 1.01 | locus YGL167C, strain pmr1, active compounds read low 1 | locus YGL173C, strain kem1, active compounds read low 1 | locus YGL227W, strain vid30, active compounds read low 0.989 | locus YGL240W, strain doc1, active compounds read low 0.992 | locus YGL253W, strain hxk2, active compounds read low 1.02 | locus YHR013C, strain ard1, active compounds read low 0.982 | locus YHR027C, strain rpn1, active compounds read low 1 | [17] 0.991 | locus YHR079C, strain IRE1, active compounds read low 0.994 | locus YHR142W, strain chs7, active compounds read low 1.02 | locus YJL092W, strain hpr5, active compounds read low 1.02 | locus YJL095W, strain BCK1 (second series), active compounds read low 1 | locus YJL095W, strain BCK1, active compounds read low 0.999 | locus YJL115W, strain asf1, active compounds read low 1 | locus YJL129C, strain trk1, active compounds read low 1.02 | locus YJL154C, strain vps35, active compounds read low 1.03 | locus YJL164C, strain tpk1, active compounds read low 1.01 | locus YJL166W, strain qcr8, active compounds read low 1.01 | locus YJL187C, strain SWE1, active compounds read low 1.01 | locus YJR066W, strain TOR1, active compounds read low 0.978 | locus YKL160W, strain elf1, active compounds read low 1 | locus YKR026C, strain gcn3, active compounds read low 1.02 | locus YKR091W, strain srl3, active compounds read low 1.01 | locus YLL001W, strain dnm1, active compounds read low 0.996 | locus YLL026W, active compounds read low 1 | locus YLL041C, strain sdh2, active compounds read low 1.02 | locus YLR027C, strain aat2, active compounds read low 1.01 | locus YLR113W, strain HOG1, active compounds read low 1 | locus YLR221C, strain rsa3, active compounds read low 1 | locus YLR258W, strain gsy2, active compounds read low 1.01 | locus YLR262C, strain YPT6 (second series), active compounds read low 1.03 | locus YLR320W, strain mms22, active compounds read low 0.981 | locus YLR342W, strain FKS1, active compounds read low 1 | locus YLR357W, strain rsc2, active compounds read low 1.01 | locus YLR370C, strain arc18, active compounds read low 1.01 | locus YLR384C, strain iki3, active compounds read low 1.01 | locus YML120C, strain ndi1, active compounds read low 1.01 | locus YMR058W, strain fet3, active compounds read low 1.01 | locus YMR125W, strain sto1, active compounds read low 1.01 | locus YMR129W, active compounds read low 1.01 | locus YMR205C, strain PFK2, active compounds read low 0.994 | locus YMR231W, strain pep5, active compounds read low 1 | locus YNL071W, strain lat1, active compounds read low 1 | locus YNL183C, strain NPR1, active compounds read low 0.975 | locus YNL209W, strain ssb2, active compounds read low 1.01 | locus YNL248C, strain rpa49, active compounds read low 0.977 | locus YNL322C, strain KRE1 (second series), active compounds read low 1 | locus YNR049C, strain mso1, active compounds read low 1.01 | locus YOR001W, strain rrp6, active compounds read low 0.995 | locus YOR070C, strain gyp1, active compounds read low 0.995 | locus YOR080W, strain dia2, active compounds read low 1 | locus YOR083W, strain WHI5, active compounds read low 0.991 | locus YOR106W, strain vam3, active compounds read low 0.997 | locus YOR231W, strain MKK1, active compounds read low 0.981 | locus YOR265W, strain rbl2, active compounds read low 1 | locus YOR270C, strain vph1, active compounds read low 1 | locus YOR290C, strain snf2, active compounds read low 1 | locus YPL051W, strain arl3, active compounds read low 1.02 | locus YPL078C, strain atp4, active compounds read low 1.01 | locus YPL106C, strain sse1, active compounds read low 1.03 | locus YPL240C, strain hsp82, active compounds read low 1 | locus YPL256C, strain CLN2, active compounds read low 0.989

Clc1ccc(C2=CSC3=NCCCN23)cc1
inactive: locus YAL013W, strain DEP1, active compounds read low 0.997 | locus YBR229C, strain ROT2, active compounds read low 1.02 | locus YDL101C, strain DUN1, active compounds read low 0.993 | [12] 0.959 | locus YEL061C, strain CIN8, active compounds read low 1 | [5] 0.992 | [6] 1.01 | [17] 0.986 | locus YHR087W, strain rtc3, active compounds read low 0.994 | locus YJR043C, strain POL32, active compounds read low 0.999 | [13] 0.989 | locus YLR039C, strain RIC1, active compounds read low 0.989 | locus YLR058C, strain SHM2 (second series), active compounds read low 1.01 | locus YLR085C, strain ARP6, active compounds read low 1.03 | locus YLR262C, strain YPT6, active compounds read low 0.998 | locus YML094W, strain GIM5, active compounds read low 0.993 | locus YMR219W, strain ESC1, active compounds read low 1.01 | [14] 0.986 | [15] 0.982 | locus YNL153C, strain GIM3, active compounds read low 0.995 | locus YNL298W, strain CLA4 (second series), active compounds read low 1.04 | [10] 0.999 | locus YNR030W, strain Alg12, active compounds read low 1.01 | locus YPL055C, strain LGE1, active compounds read low 1.03 | [16] 1 | locus YPR135W, strain CTF4, active compounds read low 1.02
